Records with an inconclusive call do not appear. Where a call stands in place of a potency, no number is given. Active and inactive are the calls of the source. The call rests on the fitted dose curve; in most records, active means well fitted inhibition curve with a large enough effect; inconclusive means small, poorly fitted or top-dose-only effect; inactive means flat fitted curve, though single readings scatter.
These molecules were tested against Dual specificity protein kinase CLK4 (Homo sapiens) (UniProt Q9HAZ1) (assay: qHTS Assay for Inhibitors of CDC-like Kinase 4 (Kinase-Glo Assay) (AID 1770; further: nearly all actives have a fitted effect of over 65% in size)). Details: recombinant Clk4, Kinase-Glo ATP depletion luminescence; series mostly up to 66.7 µM.
Dual specificity protein kinase CLK4 (Homo sapiens), sequence (Q9HAZ1 whole entry, looked up): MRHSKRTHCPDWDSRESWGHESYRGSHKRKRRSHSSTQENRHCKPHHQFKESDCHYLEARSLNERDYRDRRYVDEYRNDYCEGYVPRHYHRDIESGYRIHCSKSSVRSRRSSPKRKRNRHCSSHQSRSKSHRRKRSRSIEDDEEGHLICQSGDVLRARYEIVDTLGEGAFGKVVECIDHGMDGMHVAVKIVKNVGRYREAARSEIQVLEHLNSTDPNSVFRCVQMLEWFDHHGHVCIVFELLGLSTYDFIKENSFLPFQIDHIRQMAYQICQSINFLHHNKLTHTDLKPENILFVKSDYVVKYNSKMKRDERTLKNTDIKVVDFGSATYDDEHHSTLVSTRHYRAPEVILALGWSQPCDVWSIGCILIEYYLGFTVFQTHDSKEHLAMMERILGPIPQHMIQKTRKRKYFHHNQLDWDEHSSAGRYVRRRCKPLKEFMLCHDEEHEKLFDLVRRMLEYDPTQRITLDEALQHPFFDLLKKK
Description: NIH Molecular Libraries Probe Production Centers Network [MLPCN] NIH Chemical Genomics Center [NCGC] MLPCN Grant: 1R03MH084827-01 Assay Submitter (PI): Tom Misteli NCGC Assay Overview: Clk4 (Invitrogen, cat# PV3839) was assayed using ATP and the RS repeat peptide (AnaSpec cat # 61722) as substrates. Following the Clk4 reaction, the remaining ATP levels were detected using Promega Kinase-Glo technology wherein the remaining ATP from the kinase reaction is detected using Ultra-Glo luciferase and D-luciferin which generates a bioluminescence signal from the ATP. The positive control for the assay was TG003 (Sigma-Aldrich, cat# 300801-52-9) which has been described as an inhibitor of Clk 4[1].
NCGC Assay Protocol Summary: Two uL/well of substrate-buffer solution (100 uM RS peptide, 1 uM ATP, 25 mM Tris pH7.5, 10 mM MgCl2, 0.5 mM EGTA, 2.5 mM DTT, 0.01% Triton X-100 final concentration) was dispensed into 1536-well, assay plates (Greiner, solid white medium-binding plates) with Aurora Discovery BioRAPTR Flying Reagent Dispenser (FRD; Beckton-Dickenson). Using a Kalypsys pin tool equipped with a 1536-pin tool, 23 nL of compound solution was transferred to the assay plate. One uL/ well Clk4-buffer solution (25 nM Clk4, 25 mM Tris pH 7.5, 10 mM MgCl2, 0.5 mM EGTA, 2.5 mM DTT, 0.01% Triton X-100, final concentrations) was then added using the FRD yielding a total kinase reaction volume of 3 uL/ well. After 4.5 hours of room temperature incubation, 3 uL Kinase-Glo reagent was added for a final assay volume of 6 uL/ well. Luminescence was detected with the ViewLux plate reader (Perkin Elmer, Waltham, MA) after 5 min incubation using a 5 second exposure time and 2x binning.
With `COc1ccc(CNc2ccnc(-c3cccc(C#N)c3)n2)c(OC)c1` the Potency was 15.8 µM (active). In the case of `COc1ncc2ncc(=O)n(CCc3ccccc3)c2n1`, the Potency is reported as 14.1 µM (active). With `CCNc1ncc2nc(-c3cn(C)c4ccccc34)c(=O)n(Cc3ccc(F)cc3)c2n1` the Potency was “inactive”. For `COc1ccccc1-c1ccc2ncnc(NCc3ccccc3)c2c1`, the Potency was 3.98 µM (active). In the case of `CS(=O)(=O)Nc1cccc(-c2nc(NC3CC3)c3ccccc3n2)c1`, the Potency is reported as 7.94 µM (active). `COc1cccc(Cn2c(=O)c(-c3cccs3)nc3cnc(N4CCNCC4)nc32)c1` was tested, and the Potency was “inactive”. With `COc1ccc(-c2nc3cnc(OC)nc3n(-c3ccc(OC)cc3)c2=O)cc1` the Potency was “inactive”. For `COc1cccc(Cn2c(=O)c(CCc3ccccc3)nc3cnc(N4CCOCC4)nc32)c1`, the Potency was “inactive”. With `CCNc1ncc2nc(-c3ccc(Cl)cc3)c(=O)n(Cc3cccc(OC)c3)c2n1` the Potency was “inactive”. In the case of `N#CCCn1c(=O)c(-c2ccc(F)cc2)nc2cnc(N3CCNCC3)nc21`, the Potency is reported as “inactive”. `COc1cccc(-c2ccc3ncnc(NCCN4CCOCC4)c3c2)c1` was tested, and the Potency was 1.78 µM (active). For `Cc1ccccc1-c1ccc2ncnc(NCc3cccnc3)c2c1`, the Potency was 14.1 µM (active). `COc1ccccc1CNc1cc(-c2ccoc2)ncn1` was tested, and the Potency was “inactive”. In the case of `COc1ccccc1-c1nc(NCc2cccnc2)c2ccccc2n1`, the Potency is reported as “inactive”. In the case of `CN1CCN(c2ncc3nc(-c4ccccc4)c(=O)n(C4CC4)c3n2)CC1`, the Potency is reported as “inactive”. `COc1ccccc1CNc1cc(-c2ccccc2C(F)(F)F)ncn1` was tested, and the Potency was “inactive”. With `COc1ccccc1CNc1ncnc2ccc(-c3ccoc3)cc12` the Potency was 0.251 µM (active). With `CN(Cc1ccco1)c1cc(-c2cccc(NS(C)(=O)=O)c2)ncn1` the Potency was 11.2 µM (active). For `COc1cccc(-c2nc(NCCNC(C)=O)c3ccccc3n2)c1`, the Potency was 31.6 µM (active). For `CN1CCN(c2ncc3nc(-c4ccc(Cl)cc4)c(=O)n(Cc4ccc(F)cc4)c3n2)CC1`, the Potency was “inactive”. In the case of `COc1cccc(Nc2ncc3ncc(=O)n(C[C@H]4CCCO4)c3n2)c1`, the Potency is reported as 1.41 µM (active). In the case of `COc1cccc(Nc2ncc3nc(-c4ccc(Cl)cc4)c(=O)n(C[C@H]4CCCO4)c3n2)c1`, the Potency is reported as “inactive”. With `COc1ccccc1CNc1ncncc1-c1cccc(NS(C)(=O)=O)c1` the Potency was “inactive”. With `COc1ccc2[nH]cc(CCNc3ccnc(-c4ccccc4C(F)(F)F)n3)c2c1` the Potency was “inactive”. For `COc1ncc2nc(-c3cn(C)c4ccccc34)c(=O)n(C)c2n1`, the Potency was “inactive”. For `CS(=O)(=O)Nc1cccc(-c2ccc3ncnc(N4CCOCC4)c3c2)c1`, the Potency was 7.94 µM (active). With `CN1CCN(c2ncnc3ccc(-c4cccc(NS(C)(=O)=O)c4)cc23)CC1` the Potency was 6.31 µM (active). With `COc1ccc(CNc2nc(-c3cccc(C#N)c3)nc3ccccc23)c(OC)c1` the Potency was “inactive”. With `COc1ccccc1CNc1ncnc2ccc(-c3ccc4c(c3)OCO4)cc12` the Potency was 0.0794 µM (active). `COc1cccc(Cn2c(=O)c(-c3cccs3)nc3cnc(OC)nc32)c1` was tested, and the Potency was “inactive”. `Cc1noc(C)c1-c1cncnc1-n1ccnc1` was tested, and the Potency was “inactive”. `O=c1c(-c2cccc(F)c2)nc2cncnc2n1Cc1ccccc1Cl` was tested, and the Potency was “inactive”. In the case of `Cc1noc(C)c1-c1cncnc1N1CCN(C)CC1`, the Potency is reported as “inactive”. In the case of `COc1cccc(Nc2ncc3nc(C)c(=O)n(C[C@H]4CCCO4)c3n2)c1`, the Potency is reported as 12.6 µM (active). In the case of `N#CCCn1c(=O)c(-c2cc(F)cc(F)c2)nc2cnc(Nc3ccccc3)nc21`, the Potency is reported as “inactive”. For `Cc1cccc(CNc2ncncc2-c2ccccc2Cl)c1`, the Potency was “inactive”. With `COc1ccc(-n2c(=O)c(-c3ccc(F)cc3)nc3cnc(N4CCNCC4)nc32)cc1` the Potency was “inactive”. In the case of `COc1cccc(Cn2c(=O)c(-c3cccc(C#N)c3)nc3cnc(N4CCOCC4)nc32)c1`, the Potency is reported as “inactive”. With `COc1cccc(-c2nccc(NCc3ccccc3OC)n2)c1` the Potency was 22.4 µM (active). With `Cc1cnc(CNc2cc(-c3ccccc3C(F)(F)F)ncn2)cn1` the Potency was “inactive”.

From PubChem BioAssay (NCATS)
Potency means the concentration at half of the fitted maximal effect.
